# Where “and” joins values, the source holds several entries; their conditions need not be identical. Equal entries are not always repeated. For part of these data: Potency and affinity values are given separately.
# Key:
# Set-up in all cases: scale not given: direction of the effect not stated beside the values
# [1] = molecular target: Protein translocase subunit SecA (Escherichia coli (strain K12)) (UniProt P10408); assay: Assay to Identify E. coli SecA ATPase Inhibitors; assay type: functional; conditions: 30 µM
# [2] = molecular target: T1, Ubiquitin-activating enzyme e1, putative (Leishmania donovani (strain BPK282A1)) (UniProt E9BSI1); assay: Leishmania donovani Ubiquitin Activating Enzyme (LdE1); assay type: functional; conditions: 30 µM
# T1 sequence (whole entry): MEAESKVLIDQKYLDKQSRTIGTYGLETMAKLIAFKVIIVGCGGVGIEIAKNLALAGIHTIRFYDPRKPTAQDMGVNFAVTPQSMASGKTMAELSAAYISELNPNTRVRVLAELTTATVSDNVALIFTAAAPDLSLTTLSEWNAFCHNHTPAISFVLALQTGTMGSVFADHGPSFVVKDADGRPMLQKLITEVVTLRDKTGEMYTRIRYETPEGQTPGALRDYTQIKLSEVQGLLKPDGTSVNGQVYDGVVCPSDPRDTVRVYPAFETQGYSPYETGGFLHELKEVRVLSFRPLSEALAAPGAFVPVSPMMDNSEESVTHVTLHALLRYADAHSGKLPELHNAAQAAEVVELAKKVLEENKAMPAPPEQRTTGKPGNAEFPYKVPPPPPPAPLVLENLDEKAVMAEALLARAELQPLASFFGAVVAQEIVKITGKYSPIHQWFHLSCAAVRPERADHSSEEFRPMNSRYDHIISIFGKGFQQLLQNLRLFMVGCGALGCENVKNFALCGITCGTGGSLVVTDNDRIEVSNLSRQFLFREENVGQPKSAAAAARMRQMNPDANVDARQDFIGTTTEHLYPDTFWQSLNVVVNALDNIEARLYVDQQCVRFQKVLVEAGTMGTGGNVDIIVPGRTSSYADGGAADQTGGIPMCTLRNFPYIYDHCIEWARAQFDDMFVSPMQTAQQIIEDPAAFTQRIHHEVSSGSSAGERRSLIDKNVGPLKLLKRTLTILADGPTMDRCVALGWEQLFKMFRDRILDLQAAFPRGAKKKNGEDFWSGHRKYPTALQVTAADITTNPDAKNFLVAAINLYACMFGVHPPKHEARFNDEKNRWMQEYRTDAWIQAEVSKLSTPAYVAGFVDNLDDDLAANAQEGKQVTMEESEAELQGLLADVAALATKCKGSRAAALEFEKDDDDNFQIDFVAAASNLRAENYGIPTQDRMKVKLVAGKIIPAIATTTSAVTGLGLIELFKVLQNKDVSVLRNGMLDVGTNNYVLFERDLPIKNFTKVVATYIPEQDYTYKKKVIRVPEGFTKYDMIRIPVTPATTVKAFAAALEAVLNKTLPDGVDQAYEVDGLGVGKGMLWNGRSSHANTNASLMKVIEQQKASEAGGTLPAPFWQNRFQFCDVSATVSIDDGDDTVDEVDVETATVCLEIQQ
# [3] = molecular target: AMP-activated protein kinase, AMPK (Homo sapiens) (UniProt P54646+O43741+P54619+Q9UGJ0+Q9Y478+Q13131+Q9UGI9); assay: AMP-dependent Kinase enzyme assay. An in vitro enzyme assay that detects ADP turnover that is directly proportional to AMPK activity. This uses naive AMPK that is activated during the assay with MK-8722; assay type: functional; conditions: 30 µM
# [4] = molecular target: Sialic acid-binding Ig-like lectin 9 (Homo sapiens) (UniProt Q9Y336); assay: Hs-Siglec9 ALPHAscreen SOP 20170721; conditions: 10 µM
# Trypanosoma cruzi = assay: Trypanosoma cruzi phosphomannomutase and mannose-1-phosphate guanylyltransferase assay; assay type: functional; conditions: 10 µM
# [5] = molecular target: T2, Arginase-2, mitochondrial (Homo sapiens) (UniProt P78540); assay: in vitro enzyme assay to detect the production of urea directly proportional to the activity of Arginase II; assay type: functional; conditions: 33.3 µM; also: in the data most compounds retested in dose-response had high values
# T2 sequence (whole entry): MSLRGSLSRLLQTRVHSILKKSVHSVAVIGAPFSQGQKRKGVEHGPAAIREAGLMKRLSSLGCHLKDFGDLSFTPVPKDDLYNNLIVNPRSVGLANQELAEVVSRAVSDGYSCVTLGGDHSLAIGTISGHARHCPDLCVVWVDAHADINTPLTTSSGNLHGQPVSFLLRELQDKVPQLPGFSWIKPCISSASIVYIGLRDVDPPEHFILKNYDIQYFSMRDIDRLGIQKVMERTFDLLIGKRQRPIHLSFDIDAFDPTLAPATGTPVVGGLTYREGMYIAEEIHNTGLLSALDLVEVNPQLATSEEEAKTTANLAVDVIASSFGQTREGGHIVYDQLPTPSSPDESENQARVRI
# [6] = molecular target: T3, Proteasome subunit beta (Trypanosoma cruzi) (UniProt O96673); assay: Trypanosoma cruzi proteasome chymotrypsin-like activity (TcProtChymo) assay.; also: in the data most compounds retested in dose-response had high values; assay type: functional; conditions: 9.37 µM
# T3 sequence (whole entry): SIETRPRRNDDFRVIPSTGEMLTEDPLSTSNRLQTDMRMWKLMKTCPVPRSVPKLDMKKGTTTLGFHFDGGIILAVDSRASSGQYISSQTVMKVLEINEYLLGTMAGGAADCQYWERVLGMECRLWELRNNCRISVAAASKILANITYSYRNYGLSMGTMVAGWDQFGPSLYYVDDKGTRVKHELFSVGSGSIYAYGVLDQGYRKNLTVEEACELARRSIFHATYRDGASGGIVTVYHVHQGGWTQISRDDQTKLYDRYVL
# N/A = assay: Trypanosoma cruzi proteasome luciferase counter-screen; assay type: functional; conditions: 9.37 µM
# Homo sapiens = species: Homo sapiens; assay: To identify inhibition of the IFN signalling (Jak-Stat) pathway via expression of an eGFP reporter gene under the control of an IFN-stimulated response element (ISRE) containing MxA promoter.; assay type: functional; conditions: 30 µM
# [7] = molecular target: T4, Tyrosyl-tRNA synthetase, putative (Trypanosoma cruzi (strain CL Brener)) (UniProt Q4DSP6); assay: Trypanosoma cruzi tyrosyl tRNA synthetase (TcYRS) _High Tyrosine SOP; assay type: functional; conditions: 30 µM; also: in the data most compounds retested in dose-response had high values
# T4 sequence (whole entry): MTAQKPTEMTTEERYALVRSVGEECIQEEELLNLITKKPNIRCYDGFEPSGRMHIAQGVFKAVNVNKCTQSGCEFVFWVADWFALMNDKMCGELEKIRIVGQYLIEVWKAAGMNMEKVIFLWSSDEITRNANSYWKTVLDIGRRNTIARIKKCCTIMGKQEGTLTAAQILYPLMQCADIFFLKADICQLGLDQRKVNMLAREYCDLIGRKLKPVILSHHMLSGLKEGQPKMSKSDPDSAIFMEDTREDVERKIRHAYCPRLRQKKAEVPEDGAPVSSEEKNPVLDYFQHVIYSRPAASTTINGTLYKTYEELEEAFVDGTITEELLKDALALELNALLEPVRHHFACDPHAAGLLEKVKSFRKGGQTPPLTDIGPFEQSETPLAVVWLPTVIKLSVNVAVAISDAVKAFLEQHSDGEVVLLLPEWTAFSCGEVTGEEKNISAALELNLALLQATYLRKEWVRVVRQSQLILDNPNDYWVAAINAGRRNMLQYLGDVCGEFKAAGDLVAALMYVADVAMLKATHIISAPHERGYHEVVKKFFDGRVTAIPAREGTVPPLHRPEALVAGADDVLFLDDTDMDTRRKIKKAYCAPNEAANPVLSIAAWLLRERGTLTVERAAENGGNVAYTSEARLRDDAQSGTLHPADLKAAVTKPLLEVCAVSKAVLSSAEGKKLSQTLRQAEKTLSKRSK
# [8] = molecular target: T4, Tyrosyl-tRNA synthetase, putative (Trypanosoma cruzi (strain CL Brener)); assay: Trypanosoma cruzi tyrosyl tRNA synthetase (TcYRS) SOP; assay type: functional; conditions: 30 µM
# [9] = molecular target: Chromo domain-containing protein 1 (Saccharomyces cerevisiae (strain ATCC 204508 / S288c) (Baker's yeast)) (UniProt P32657); assay: ScCHD-1 Enzyme Inhibition Assay; assay type: functional; conditions: 30 µM; also: in the data most compounds retested in dose-response had high values
# Chromo domain-containing protein 1 (Saccharomyces cerevisiae (strain ATCC 204508 / S288c) (Baker's yeast)), sequence (P32657 whole entry, the tested form may be a part): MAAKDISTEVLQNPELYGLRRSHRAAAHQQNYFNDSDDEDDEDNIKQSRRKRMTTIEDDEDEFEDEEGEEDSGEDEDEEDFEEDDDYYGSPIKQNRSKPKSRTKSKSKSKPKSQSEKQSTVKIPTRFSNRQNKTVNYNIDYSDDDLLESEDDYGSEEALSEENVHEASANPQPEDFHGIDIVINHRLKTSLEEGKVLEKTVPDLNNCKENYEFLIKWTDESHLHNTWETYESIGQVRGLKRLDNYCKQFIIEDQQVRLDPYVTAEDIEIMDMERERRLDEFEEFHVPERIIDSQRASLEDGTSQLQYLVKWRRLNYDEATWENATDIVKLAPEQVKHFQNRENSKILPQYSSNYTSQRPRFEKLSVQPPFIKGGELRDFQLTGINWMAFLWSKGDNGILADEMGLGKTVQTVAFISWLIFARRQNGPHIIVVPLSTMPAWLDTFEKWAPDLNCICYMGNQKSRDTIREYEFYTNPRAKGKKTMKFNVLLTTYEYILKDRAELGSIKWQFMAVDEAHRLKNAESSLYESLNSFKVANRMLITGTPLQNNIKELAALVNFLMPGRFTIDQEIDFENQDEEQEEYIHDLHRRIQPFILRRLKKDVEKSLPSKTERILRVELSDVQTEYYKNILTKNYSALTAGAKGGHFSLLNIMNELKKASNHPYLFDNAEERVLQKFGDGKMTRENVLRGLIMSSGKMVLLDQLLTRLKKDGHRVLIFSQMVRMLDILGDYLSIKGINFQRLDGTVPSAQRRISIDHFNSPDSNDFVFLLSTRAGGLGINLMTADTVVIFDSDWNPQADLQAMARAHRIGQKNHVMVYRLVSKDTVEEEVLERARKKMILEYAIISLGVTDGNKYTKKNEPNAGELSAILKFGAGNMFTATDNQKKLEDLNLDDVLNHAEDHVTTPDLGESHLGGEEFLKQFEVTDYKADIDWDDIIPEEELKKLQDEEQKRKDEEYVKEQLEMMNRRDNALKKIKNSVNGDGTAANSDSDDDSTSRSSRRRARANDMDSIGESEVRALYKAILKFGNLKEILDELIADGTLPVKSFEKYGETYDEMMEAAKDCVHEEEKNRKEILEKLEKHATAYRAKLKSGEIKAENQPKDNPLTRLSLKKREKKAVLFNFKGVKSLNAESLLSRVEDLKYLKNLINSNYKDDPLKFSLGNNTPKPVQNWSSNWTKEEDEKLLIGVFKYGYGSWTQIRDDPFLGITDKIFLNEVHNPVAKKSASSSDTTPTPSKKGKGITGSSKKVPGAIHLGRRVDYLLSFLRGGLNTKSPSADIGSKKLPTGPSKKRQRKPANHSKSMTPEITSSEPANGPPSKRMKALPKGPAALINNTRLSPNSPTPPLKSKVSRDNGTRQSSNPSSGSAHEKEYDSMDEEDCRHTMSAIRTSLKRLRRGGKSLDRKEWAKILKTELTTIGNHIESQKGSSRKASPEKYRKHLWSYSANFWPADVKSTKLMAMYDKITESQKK
# Sialic acid-binding Ig-like lectin 9 (Homo sapiens), sequence (Q9Y336 whole entry): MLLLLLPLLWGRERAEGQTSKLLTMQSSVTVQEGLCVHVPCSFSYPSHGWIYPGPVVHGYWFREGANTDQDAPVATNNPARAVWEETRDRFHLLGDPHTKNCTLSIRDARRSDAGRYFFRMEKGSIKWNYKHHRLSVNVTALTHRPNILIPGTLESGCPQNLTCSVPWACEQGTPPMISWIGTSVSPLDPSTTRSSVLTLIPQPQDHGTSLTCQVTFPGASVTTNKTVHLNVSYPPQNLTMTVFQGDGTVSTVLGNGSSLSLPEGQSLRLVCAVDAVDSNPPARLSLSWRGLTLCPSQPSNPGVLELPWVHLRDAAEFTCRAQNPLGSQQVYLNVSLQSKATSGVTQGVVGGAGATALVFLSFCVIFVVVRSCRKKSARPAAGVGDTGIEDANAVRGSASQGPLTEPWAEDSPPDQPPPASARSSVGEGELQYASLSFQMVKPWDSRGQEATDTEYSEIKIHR
# Protein translocase subunit SecA (Escherichia coli (strain K12)), sequence (P10408 whole entry): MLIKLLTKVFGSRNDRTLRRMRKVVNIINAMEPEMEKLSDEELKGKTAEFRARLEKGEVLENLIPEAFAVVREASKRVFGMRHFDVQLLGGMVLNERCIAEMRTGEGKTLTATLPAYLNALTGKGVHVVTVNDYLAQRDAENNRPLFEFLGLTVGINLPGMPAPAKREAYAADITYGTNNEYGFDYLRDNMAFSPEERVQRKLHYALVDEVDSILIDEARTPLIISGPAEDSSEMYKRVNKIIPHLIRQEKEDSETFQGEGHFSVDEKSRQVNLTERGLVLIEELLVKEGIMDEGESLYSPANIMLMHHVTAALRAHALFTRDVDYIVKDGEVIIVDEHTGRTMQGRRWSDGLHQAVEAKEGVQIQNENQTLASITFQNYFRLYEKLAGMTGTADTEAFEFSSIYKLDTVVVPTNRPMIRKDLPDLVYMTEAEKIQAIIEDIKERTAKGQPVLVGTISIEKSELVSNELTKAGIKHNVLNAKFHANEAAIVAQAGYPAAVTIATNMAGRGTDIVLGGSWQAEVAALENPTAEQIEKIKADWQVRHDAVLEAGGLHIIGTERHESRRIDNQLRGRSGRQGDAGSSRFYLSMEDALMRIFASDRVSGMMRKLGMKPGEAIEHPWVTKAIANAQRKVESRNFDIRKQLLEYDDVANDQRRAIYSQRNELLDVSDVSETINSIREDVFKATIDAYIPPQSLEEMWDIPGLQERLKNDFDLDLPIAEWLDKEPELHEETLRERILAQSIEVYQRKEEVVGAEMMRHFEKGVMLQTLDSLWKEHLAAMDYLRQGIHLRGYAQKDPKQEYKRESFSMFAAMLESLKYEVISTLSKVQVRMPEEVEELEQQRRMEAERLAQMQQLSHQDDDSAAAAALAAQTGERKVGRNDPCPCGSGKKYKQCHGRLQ
Structure (SMILES),Percent Effect [1],Percent Effect [2],Percent Effect [3],Percent Effect [4],Percent Effect (Trypanosoma cruzi),Percent Effect [5],Percent Effect [6],Percent Effect (N/A),Percent Effect (Homo sapiens),Percent Effect [7],Percent Effect [8],Percent Effect [9]
Cn1cc(-c2cnc(N3CCCC3)nc2)cc1C(=O)O,-4.18%,8.11%,4.07%,6.18%,6.05%,22.9%,95.3% and 96.7% and 97.6%,80% and 80.9%,-5.85%,5.94%,13.4%,-8.33%
Cc1cnn(CC2CCCN2CC(=O)N(C)Cc2ccc(C)o2)c1 (stereo not given),-0.338%,0%,-4.82%,2.25%,5.21%,0.476%,34.4% and 30.7% and 30.2%,12.9% and 15.3%,-9.55%,5.82%,7.32%,-2.6%
COc1ccc(Cl)cc1C(=O)N1CCOC2(CNCCOC2)C1 (stereo not given),-5.73%,-2.7%,0.241%,-0.752%,-3.86%,-1.43%,7.59% and 10.9% and 31.4%,12.4% and 13.6%,-6.05%,2.65%,4.88%,-2.64%
CCc1nc(CN2CCCN(C(=O)CCc3ccco3)CC2)cs1,-4.67%,8.86%,-0.445%,-5.08%,5.64%,-4.95%,56.6% and 53% and 44.8%,0.501% and 5.84%,3.92%,7.29%,15.2%,-32.7%
Cc1ccc(CN(C)C(=O)CN2CC(n3cccn3)C2)o1,-6.67%,2.63%,17.5%,-1.07%,-1.46%,-4.73%,23.1% and 34.2% and 27.3%,20.4% and 19.7%,22.7%,-2.13%,-2.6%,-1.83%
Cc1noc(NC(=O)c2ccc(OC(F)(F)F)cc2)n1,-1.74%,18.4%,-0.843%,1.75%,2.52%,-4.68%,75.9% and 76.1% and 72%,32.7% and 35.8%,75.7%,15.3%,28.4%,-3.4%
CC(C)c1n[nH]c(C(=O)Nc2ccncc2)c1Br,-1.59%,7.59%,60%,0.333%,-3.31%,4.18%,97% and 96.6% and 95.9%,81.8% and 83.2%,58.2%,4.43%,8.86%,-3.82%
c1cc(OCc2ccc3c(c2)OCCO3)ccc1CNC1CC1,5.92%,0%,13.6%,-13.3%,-7.3%,-5.92%,91.2% and 90% and 88.4%,63.7% and 65.3%,23%,-2.13%,5.2%,-5.94%
Cc1ccc(N(C)C2CCN(C(=O)CCc3ccco3)CC2)nn1,-4.56%,5.41%,12.7%,1.05%,5.66%,0.554%,48.4% and 44.9% and 50.1%,12.6% and 9.51%,8.17%,22.8%,23.2%,3.63%
Cn1cc(-c2cnc(N3CCOCC3)nc2)cc1C(=O)O,-3.79%,5.41%,2.15%,1.49%,5.08%,18.3%,100% (2×) and 98.7%,97.4% and 97.5%,5.61%,5.94%,11%,-7.1%
